Laboratory results from PubChem BioAssay (NCI).
This is part of a sample that, as a whole, favours compounds with a hit. Of some 83,000 tested, about 20% had one in any assay.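 Growth was measured after 48 h exposure to one concentration of compound in 96-well plates. Values under 10 count as active.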 Unmarked numbers belong to inactive results. Activity calls are given as the source filed them.

Columns and labels:
Assay in all cases: NCI-60 one-dose screen, 48 h (100 = growth as untreated, 0 = no growth, -100 = all killed)
Details in all cases: 10 µM unless noted
[1] = test system: NCI-H23 lung
[2] = test system: NCI-H226 lung
[3] = test system: NCI-H322M lung
[4] = test system: HOP-62 NSCLC
[5] = test system: NCI-H460 lung
[6] = test system: HOP-92 NSCLC
[7] = test system: NCI-H522 lung
[8] = test system: A549/ATCC NSCLC
[9] = test system: 786-0 renal
[10] = test system: COLO 205 colon
[11] = test system: DU-145 prostate
[12] = test system: K-562 leukemia
[13] = test system: MALME-3M melanoma
[14] = test system: MDA-MB-231 breast
[15] = test system: RXF 393 renal
[16] = test system: SF-268 CNS
[17] = test system: SF-295 CNS
[18] = test system: SF-539 CNS
[19] = test system: UACC-257 melanoma
[20] = test system: M14 melanoma

Structure (SMILES) | growth [1] [%] | growth [2] | growth [3] [%] | growth [4] | growth [5] | growth [6] [%] | growth [7] | growth [8] [%] | growth [9] [%] | growth [10] | growth [11] [%] | growth [12] | growth [13] | growth [14] | growth [15] [%] | growth [16] [%] | growth [17] | growth [18] | growth [19] [%] | growth [20] [%]
Oc1c(CN2CCC(N3CCOCC3)CC2)cc(Cc2cc(CN3CCC(N4CCOCC4)CC3)c(O)c3ncccc23)c2cccnc12 | 40.8 | 2.53% (active) | 37.6 | 19.4% | 10.5% | 41.7 | 15.4% | 18.5 | 25.5 | 9.1% (active) | 34.5 | 11.1% | 56.1% | 8.58% (active) | 53.5 | 25.5 | -21.1% (active) | 6.51% (active) | 64.5 | 11.3
Cn1cc(-c2nonc2-c2c[nH]c3ccccc23)c2cc(Br)ccc21 | 52.9 | 75.5% | 53.2 | 25.2% | 14.9% | 63.4 | 7.04% (active) | 27.9 | 50.6 | 15% | 58.1 | 11.1% | 40.8% | 37% | 70.9 | 43.3 | 24.5% | 40.1% | 71.5 | 18.5
COc1ccc(Oc2ccc(/C=C/C(=O)c3ccc(OC)c(OC)c3)cc2)cc1 | 83.7 | 90.9% | 86.7 | 118% | 93.9% | 83.7 | 57.4% | 81.8 | 103 | 91.9% | 76.6 | 66% | 92.9% | 94.3% | 101 | 97.1 | 87% | 100% | 78.6 | 92.9
COC(=O)[C@]1(C)CCC[C@]2(C)[C@H]3C[C@@H]4[C@H]5[C@@H]6CC/C(=N\OCC/C(N)=N/O)[C@H]5[C@@]3(CC[C@H]21)CC4(C(C)C)O6 | 73.4 | 83.7% | 82.2 | 80.8% | 67.5% | 65 | 54.7% | 71.8 | 86.2 | 72.1% | 71.5 | 79.3% | 82.1% | 61.2% | 42.5 | 72.9 | 72.7% | 79.2% | 80.4 | 72.6
N#Cc1ccc(/C=C/c2cn(-c3ccccc3)nc2-c2cccc([N+](=O)[O-])c2)cc1 | 56.4 | 6.28% (active) | 62.9 | 37.8% | 40.1% | 74.6 | 20.1% | 49.5 | 58.7 | 83.6% | 59.5 | 61.2% | 50.3% | 36.1% | 67.1 | 56.5 | 62.5% | 65.7% | 70.2 | 68.8
COc1ccc(-c2cc(-c3cccnc3)nc3sc4c(N)c(C(C)=O)c(-c5ccccc5)nc4c23)cc1OC | 66.7 | 94.3% | 90.5 | 76.5% | 78% | 61.9 | 56.6% | 69 | 68.9 | 94.8% | 80.9 | 32.3% | 93.3% | 51.5% | 50.1 | 69.6 | 48.7% | 52.8% | 92.3 | 104
CCCC(=O)NC(c1ccc2c(c1)OCO2)c1cc(Cl)c2cccnc2c1O (stereo not given) | 48.3 | 50.4% | 42.1 | 23.1% | 22.7% | 39.4 | 13.8% | 30.7 | 32.4 | 11.5% | 53.7 | 11.4% | 42.5% | 34.9% | 59.9 | 37.7 | 12.7% | 18.6% | 37.8 | 26.3
O=c1cc(CP(=O)(O)O)c2cc(O)c(-c3ccccc3)cc2o1 | 101 | 101% | 101 | 103% | 104% | 95.7 | 94.7% | 106 | 104 | 108% | 105 | 105% | 103% | 111% | 105 | 99 | 101% | 104% | 101 | 97.6
Cc1ccc(NC(=O)c2sc3nc(C)c(C(O)c4ccccc4)cc3c2N)cc1 (stereo not given) | 26.4 | 57.4% | 56.8 | 31.2% | 2.88% (active) | 58.8 | 7.09% (active) | 22.7 | 40.3 | -15.8% (active) | 23.9 | 6.23% (active) | 49.1% | 15.9% | 39.3 | 49.5 | 4.89% (active) | -4.25% (active) | 60.2 | 16.3
CCC(C)(C)c1ccc(Nc2ccc(Nc3ccc(C(C)(C)CC)cc3)cc2)cc1 | 83.1 | 93% | 105 | 89.3% | 99.1% | 51.1 | 79.9% | 90.4 | 84.4 | 84.7% | 93.8 | 80.4% | 97.4% | 93.5% | 83.4 | 98.6 | 102% | 102% | 80.3 | 92.5
CCOC(=O)CNC1=C(Cl)C(=O)N(Cc2ccc(Cl)cc2)C1=O | 102 | 99.7% | 97 | 98% | 104% | 93.4 | 89.1% | 106 | 99 | 118% | 113 | 106% | 93.9% | 104% | 120 | 98.5 | 108% | 90.6% | 106 | 105
CCN1CCN(CCNc2nccc(-c3c(-c4ccc(F)c(O)c4)nc4occn34)n2)S1(=O)=O | 14 | 6.71% (active) | 64.3 | 33.7% | 34.9% | 68.5 | -3.38% (active) | 23 | 56.7 | 29% | 26.8 | 10.3% | 26.4% | 73.2% | 25.8 | 28 | 28.9% | 75.9% | 43.6 | 21.6
Cc1ccc(S(=O)(=O)OCC#CCOS(=O)(=O)c2ccc(C)cc2)cc1 | 59.3 | 84.3% | 93.9 | -12.9% (active) | 13.4% | 40.2 | -65.4% (active) | 17.1 | 74.5 | 52.6% | 52.2 | 40.2% | -65.9% (active) | 57.9% | 58.6 | 53.8 | 42.2% | 81.9% | 66.8 | 43.6
